Data published in PubChem BioAssay AID540296 (Southern Research Specialized Biocontainment Screening …, 2011).
Results with a measured potency or affinity are listed apart. The source made the active and inactive calls. How the calls were made is not given here.

Assay: MDCK cell cytotoxicity, dose response, cytotoxicity control (AID 540296)

Row | SMILES | outcome
1 | CN(C)c1cccc2c(C=C(C#N)C#N)ccc(N(C)C)c12 | inactive
2 | Cc1ccc(N2C(=O)C(CC(=O)Nc3cccc(F)c3)N(C3CC3)C2=O)cc1 (configuration not stated) | inactive
